One sequence from PMC7862700, “An all-to-all approach to the identification of sequence-specific readers for epigenetic DNA modifications on cytosine” can be followed below.

What all share (test): DAPPL (digital affinity profiling via proximity ligation, sequencing); 10 mM Tris-HCl pH 7.5, 50 mM NaCl, 1 mM DTT, 4% glycerol, room temperature, 30 min; GST-TFs on glutathione beads, 16-mer random dsDNA library, 0.1% formaldehyde crosslink after washing; high values mean tight binding
Assay [1] addresses T1, FEV (Homo sapiens, UniProt Q99581 1-238).
T1 sequence: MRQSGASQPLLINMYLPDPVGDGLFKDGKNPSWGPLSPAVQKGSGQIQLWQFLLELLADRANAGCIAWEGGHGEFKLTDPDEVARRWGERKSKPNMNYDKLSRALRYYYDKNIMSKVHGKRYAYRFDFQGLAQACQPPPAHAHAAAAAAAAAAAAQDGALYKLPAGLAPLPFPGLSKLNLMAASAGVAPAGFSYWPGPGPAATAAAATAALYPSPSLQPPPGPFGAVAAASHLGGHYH
Particulars: protein: recombinant; tags: N-terminal GST; dsDNA, one strand shown. Summed up:
(§1)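 Each value of binding signal is a hexamer's read frequency for a factor divided by the same hexamer's frequency in the tag-only sample. Barcoded, bead-captured GST fusions of human transcription factors made in yeast were pooled with that sample and incubated with 200 nmole of a random double-stranded 16-mer DNA library in Tris/NaCl/DTT/glycerol buffer at room temperature for 30 min. Washing, 0.1% formaldehyde crosslinking, proximity ligation, PCR and Illumina NextSeq500 sequencing followed.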

Assay [2] concerns the target ETV5 (Homo sapiens, UniProt P41161 1-510). The conditions noted are these: protein: recombinant; tags: N-terminal GST; dsDNA, one strand shown. A digest of the protocol: as §1
Assay [3] addresses HSF1 (Homo sapiens, UniProt Q00613 1-529). The conditions noted are these: protein: recombinant; tags: N-terminal GST; chain copies: 3; dsDNA, one strand shown. A digest of the protocol:
as §1

For assay [4], the target named is T2, SPIC (Homo sapiens, UniProt Q8N5J4 1-248).
T2 sequence: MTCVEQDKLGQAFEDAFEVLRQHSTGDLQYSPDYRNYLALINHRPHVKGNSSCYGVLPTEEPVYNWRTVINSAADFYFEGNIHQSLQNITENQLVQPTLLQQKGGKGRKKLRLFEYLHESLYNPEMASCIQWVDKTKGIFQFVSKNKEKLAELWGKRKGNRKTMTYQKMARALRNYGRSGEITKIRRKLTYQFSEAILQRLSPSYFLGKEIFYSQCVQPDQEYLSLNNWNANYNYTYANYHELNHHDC
The conditions noted are these: protein: recombinant; tags: N-terminal GST; dsDNA, one strand shown. Summed up: as §1

Assay [5] addresses ELF4 (Homo sapiens, UniProt Q99607 1-663). Particulars: protein: recombinant; tags: N-terminal GST; dsDNA, one strand shown. A digest of the protocol:
as §1

The target in assay [6] is T3, ELK4 (Homo sapiens, UniProt P28324-2 1-405).
T3 sequence: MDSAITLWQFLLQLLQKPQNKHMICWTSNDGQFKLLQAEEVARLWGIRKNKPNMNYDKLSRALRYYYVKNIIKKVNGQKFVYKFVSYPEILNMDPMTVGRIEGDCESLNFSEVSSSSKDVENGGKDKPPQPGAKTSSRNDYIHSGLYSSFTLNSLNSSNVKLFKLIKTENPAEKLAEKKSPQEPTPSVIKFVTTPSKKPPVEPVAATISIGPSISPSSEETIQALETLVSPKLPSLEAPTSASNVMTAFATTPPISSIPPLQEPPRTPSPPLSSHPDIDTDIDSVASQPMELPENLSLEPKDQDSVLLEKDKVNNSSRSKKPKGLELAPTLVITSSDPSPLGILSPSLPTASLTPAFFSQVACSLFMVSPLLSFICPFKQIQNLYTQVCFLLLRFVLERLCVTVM
Particulars: protein: recombinant; tags: N-terminal GST; dsDNA, one strand shown. Summed up: as §1

The target of assay [7] is T4, ETV2 (Homo sapiens, UniProt O00321 1-342).
T4 sequence: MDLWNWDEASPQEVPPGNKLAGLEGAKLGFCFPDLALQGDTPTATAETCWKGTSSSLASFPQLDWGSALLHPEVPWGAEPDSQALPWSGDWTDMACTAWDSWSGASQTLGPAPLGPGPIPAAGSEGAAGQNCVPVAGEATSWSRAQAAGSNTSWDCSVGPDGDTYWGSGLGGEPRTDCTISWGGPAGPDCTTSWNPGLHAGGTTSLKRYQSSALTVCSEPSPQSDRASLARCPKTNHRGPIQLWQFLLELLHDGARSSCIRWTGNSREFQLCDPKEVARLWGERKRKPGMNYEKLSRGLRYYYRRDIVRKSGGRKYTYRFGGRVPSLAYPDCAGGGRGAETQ
Particulars: protein: recombinant; tags: N-terminal GST; dsDNA, one strand shown. A digest of the protocol: as §1

Assay [8] has as its target T5, ELF3 (Homo sapiens, UniProt P78545 1-371).
T5 sequence: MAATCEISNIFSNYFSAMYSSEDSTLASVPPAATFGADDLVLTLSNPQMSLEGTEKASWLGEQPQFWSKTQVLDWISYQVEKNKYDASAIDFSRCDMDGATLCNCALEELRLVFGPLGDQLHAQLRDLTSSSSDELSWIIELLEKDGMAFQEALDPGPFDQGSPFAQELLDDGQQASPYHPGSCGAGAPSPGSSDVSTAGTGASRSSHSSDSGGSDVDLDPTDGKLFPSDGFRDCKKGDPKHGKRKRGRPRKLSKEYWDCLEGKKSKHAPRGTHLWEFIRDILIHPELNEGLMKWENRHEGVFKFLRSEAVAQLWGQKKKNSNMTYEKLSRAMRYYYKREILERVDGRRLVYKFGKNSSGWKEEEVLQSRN
Particulars: protein: recombinant; tags: N-terminal GST; dsDNA, one strand shown. A digest of the protocol: as §1

Assay [9] concerns the target CRX (Homo sapiens, UniProt O43186 1-299). Particulars: protein: recombinant; tags: N-terminal GST; dsDNA, one strand shown. Summed up:
as §1

The target of assay [10] is ETV1 (Homo sapiens, UniProt P50549 1-477). The conditions noted are these: protein: recombinant; tags: N-terminal GST; dsDNA, one strand shown. A digest of the protocol:
as §1

The target in assay [11] is T6, ERF (Homo sapiens, UniProt P50548 1-548).
T6 sequence: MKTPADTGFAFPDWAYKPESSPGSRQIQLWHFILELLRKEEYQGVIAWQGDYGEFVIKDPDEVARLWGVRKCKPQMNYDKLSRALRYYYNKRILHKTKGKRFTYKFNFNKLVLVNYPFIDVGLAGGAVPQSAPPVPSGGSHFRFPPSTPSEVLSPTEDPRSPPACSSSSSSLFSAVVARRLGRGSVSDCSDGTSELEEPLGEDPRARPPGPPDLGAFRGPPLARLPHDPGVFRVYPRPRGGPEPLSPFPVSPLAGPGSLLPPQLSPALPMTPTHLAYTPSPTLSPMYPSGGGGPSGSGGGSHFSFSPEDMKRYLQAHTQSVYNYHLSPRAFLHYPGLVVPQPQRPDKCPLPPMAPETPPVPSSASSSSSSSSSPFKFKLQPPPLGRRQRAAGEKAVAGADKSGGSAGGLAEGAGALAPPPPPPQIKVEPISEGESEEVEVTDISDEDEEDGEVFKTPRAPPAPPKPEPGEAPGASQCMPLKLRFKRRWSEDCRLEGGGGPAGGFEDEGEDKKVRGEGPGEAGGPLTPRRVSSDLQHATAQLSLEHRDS
The conditions noted are these: protein: recombinant; tags: N-terminal GST; dsDNA, one strand shown. Summed up: as §1

In assay [12] the target is T7, ETV3L (Homo sapiens, UniProt Q6ZN32 1-361).
T7 sequence: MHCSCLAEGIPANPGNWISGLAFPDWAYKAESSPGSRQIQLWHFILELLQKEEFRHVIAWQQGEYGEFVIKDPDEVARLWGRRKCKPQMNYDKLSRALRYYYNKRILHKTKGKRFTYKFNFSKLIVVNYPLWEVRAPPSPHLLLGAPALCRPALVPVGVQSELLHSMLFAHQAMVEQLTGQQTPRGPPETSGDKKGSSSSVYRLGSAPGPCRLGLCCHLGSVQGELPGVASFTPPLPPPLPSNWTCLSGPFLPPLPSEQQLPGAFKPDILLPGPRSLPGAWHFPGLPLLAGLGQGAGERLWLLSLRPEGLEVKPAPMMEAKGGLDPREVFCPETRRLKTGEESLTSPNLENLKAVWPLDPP
Particulars: protein: recombinant; tags: N-terminal GST; dsDNA, one strand shown. Summed up: as §1

Assay [13] deals with T8, ETS2 (Homo sapiens, UniProt P15036 1-469).
T8 sequence: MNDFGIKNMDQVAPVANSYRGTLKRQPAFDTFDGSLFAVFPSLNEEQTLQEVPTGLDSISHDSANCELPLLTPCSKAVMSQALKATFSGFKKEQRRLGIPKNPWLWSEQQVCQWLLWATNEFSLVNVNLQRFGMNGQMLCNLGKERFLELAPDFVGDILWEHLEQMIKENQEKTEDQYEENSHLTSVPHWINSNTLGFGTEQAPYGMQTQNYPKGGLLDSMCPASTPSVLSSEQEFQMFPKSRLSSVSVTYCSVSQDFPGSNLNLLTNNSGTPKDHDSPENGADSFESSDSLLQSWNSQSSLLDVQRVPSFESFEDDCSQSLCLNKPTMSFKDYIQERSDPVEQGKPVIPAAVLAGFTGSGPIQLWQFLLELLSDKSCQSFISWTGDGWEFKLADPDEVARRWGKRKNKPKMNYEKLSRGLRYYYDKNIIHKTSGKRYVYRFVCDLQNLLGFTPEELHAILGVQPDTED
Particulars: protein: recombinant; tags: N-terminal GST; dsDNA, one strand shown. Summed up: as §1

In assay [14] the target is T9, SPDEF (Homo sapiens, UniProt O95238 1-335).
T9 sequence: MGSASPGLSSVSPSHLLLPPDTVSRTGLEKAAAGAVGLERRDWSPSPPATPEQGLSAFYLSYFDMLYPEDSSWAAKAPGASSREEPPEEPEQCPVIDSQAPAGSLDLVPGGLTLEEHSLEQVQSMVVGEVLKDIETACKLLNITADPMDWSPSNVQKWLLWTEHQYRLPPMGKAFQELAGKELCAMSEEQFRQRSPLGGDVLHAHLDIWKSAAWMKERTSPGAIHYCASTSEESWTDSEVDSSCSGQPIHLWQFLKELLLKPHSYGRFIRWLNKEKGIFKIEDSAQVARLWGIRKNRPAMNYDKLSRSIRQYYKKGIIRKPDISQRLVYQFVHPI
Particulars: protein: recombinant; tags: N-terminal GST; dsDNA, one strand shown. A digest of the protocol: as §1

The target of assay [15] is T10, ETV7 (Homo sapiens, UniProt Q9Y603 1-341).
T10 sequence: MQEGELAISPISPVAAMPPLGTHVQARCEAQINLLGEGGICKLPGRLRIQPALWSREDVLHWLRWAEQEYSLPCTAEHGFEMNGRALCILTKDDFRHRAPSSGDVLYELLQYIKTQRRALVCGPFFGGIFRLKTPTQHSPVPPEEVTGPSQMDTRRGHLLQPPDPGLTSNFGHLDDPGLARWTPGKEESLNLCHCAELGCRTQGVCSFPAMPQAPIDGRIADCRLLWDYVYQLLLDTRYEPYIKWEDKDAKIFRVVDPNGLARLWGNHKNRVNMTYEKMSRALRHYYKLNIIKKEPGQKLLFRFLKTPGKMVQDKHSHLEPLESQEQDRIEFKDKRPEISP
The conditions noted are these: protein: recombinant; tags: N-terminal GST; dsDNA, one strand shown. Summed up: as §1

Assay [16] addresses T11, ELF5 (Homo sapiens, UniProt Q9UKW6-2 1-255).
T11 sequence: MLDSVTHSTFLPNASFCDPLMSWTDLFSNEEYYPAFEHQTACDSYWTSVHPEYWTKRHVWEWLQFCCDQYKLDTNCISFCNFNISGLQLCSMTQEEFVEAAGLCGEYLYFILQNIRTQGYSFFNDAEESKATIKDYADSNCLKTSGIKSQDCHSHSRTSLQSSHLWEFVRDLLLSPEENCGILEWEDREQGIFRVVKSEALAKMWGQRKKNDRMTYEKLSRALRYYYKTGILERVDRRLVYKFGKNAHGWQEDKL
The conditions noted are these: protein: recombinant; tags: N-terminal GST; dsDNA, one strand shown. A digest of the protocol: as §1

Assay [17] has as its target T12, ETV3 (Homo sapiens, UniProt P41162-2 1-143).
T12 sequence: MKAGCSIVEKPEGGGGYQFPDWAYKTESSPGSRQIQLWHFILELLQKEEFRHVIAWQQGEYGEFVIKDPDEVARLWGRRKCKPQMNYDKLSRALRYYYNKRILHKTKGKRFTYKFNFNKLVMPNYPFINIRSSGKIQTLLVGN
Particulars: protein: recombinant; tags: N-terminal GST; dsDNA, one strand shown. A digest of the protocol: as §1

The target of assay [18] is ETV6 (Homo sapiens, UniProt P41212 1-452). The conditions noted are these: protein: recombinant; tags: N-terminal GST; dsDNA, one strand shown. Summed up: as §1
Sequence of ETV6 (P41212 whole entry): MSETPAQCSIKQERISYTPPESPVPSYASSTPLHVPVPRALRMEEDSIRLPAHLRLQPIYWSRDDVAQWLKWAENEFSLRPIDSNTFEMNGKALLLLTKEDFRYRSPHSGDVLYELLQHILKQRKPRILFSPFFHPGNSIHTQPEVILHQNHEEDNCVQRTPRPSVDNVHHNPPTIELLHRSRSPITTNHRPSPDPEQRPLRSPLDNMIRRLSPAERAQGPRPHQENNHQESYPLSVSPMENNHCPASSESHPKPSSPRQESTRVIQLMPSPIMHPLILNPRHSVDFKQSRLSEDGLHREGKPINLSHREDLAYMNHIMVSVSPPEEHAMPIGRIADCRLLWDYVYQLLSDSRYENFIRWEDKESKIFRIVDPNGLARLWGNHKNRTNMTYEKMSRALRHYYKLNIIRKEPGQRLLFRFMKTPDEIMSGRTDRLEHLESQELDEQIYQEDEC

Sequence of ETV5 (P41161 whole entry): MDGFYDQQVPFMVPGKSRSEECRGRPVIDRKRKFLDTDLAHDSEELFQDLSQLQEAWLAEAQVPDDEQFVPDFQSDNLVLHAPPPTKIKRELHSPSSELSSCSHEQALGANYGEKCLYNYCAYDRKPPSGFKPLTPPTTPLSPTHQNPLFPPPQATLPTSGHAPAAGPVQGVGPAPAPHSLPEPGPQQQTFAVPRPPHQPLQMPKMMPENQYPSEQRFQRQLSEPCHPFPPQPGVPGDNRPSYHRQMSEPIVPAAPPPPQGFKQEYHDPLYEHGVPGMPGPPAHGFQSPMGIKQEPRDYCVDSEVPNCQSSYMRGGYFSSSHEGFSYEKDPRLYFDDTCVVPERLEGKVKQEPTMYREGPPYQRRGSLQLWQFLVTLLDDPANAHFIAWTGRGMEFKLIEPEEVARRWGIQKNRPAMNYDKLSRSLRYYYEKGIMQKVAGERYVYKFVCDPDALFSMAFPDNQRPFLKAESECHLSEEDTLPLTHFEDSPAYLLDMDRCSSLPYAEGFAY
Sequence of ELF4 (Q99607 whole entry): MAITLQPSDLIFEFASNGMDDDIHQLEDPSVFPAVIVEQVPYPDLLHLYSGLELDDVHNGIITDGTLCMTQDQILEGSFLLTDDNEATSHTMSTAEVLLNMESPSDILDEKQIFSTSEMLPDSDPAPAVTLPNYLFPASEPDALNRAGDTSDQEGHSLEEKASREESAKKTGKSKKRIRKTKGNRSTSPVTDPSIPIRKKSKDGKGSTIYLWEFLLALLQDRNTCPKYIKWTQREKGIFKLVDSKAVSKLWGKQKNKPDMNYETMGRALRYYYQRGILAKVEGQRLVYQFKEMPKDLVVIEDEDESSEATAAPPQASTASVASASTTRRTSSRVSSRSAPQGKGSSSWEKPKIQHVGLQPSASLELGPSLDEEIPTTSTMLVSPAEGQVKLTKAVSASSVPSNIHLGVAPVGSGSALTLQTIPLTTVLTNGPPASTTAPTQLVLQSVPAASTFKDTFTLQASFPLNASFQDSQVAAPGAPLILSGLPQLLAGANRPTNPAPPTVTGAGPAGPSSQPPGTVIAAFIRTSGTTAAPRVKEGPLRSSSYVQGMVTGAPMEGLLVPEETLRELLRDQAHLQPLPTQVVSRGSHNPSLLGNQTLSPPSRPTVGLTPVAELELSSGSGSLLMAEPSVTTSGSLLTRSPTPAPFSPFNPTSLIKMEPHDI
Sequence of CRX (O43186 whole entry): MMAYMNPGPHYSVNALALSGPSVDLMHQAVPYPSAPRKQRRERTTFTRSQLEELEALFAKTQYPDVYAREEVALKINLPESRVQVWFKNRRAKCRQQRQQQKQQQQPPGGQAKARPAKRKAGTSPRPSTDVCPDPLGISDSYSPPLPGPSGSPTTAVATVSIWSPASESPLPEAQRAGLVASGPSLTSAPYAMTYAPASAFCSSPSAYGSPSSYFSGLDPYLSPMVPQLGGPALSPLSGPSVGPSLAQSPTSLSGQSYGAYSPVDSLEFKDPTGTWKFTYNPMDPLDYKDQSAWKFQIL
Sequence of ETV1 (P50549 whole entry): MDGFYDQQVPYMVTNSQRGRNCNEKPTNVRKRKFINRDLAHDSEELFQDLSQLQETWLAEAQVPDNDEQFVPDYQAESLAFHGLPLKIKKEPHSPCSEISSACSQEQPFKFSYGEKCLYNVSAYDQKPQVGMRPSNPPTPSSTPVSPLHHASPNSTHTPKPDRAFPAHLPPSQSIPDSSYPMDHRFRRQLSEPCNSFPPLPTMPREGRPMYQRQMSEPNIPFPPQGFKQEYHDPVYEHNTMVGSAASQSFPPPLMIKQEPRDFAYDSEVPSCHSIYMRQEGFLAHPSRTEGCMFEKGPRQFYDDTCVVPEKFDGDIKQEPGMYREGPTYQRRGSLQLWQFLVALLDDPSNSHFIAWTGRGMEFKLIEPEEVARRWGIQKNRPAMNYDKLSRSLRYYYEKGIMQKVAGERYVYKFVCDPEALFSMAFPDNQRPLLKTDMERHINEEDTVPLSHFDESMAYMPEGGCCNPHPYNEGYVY
Sequence of HSF1 (Q00613 whole entry): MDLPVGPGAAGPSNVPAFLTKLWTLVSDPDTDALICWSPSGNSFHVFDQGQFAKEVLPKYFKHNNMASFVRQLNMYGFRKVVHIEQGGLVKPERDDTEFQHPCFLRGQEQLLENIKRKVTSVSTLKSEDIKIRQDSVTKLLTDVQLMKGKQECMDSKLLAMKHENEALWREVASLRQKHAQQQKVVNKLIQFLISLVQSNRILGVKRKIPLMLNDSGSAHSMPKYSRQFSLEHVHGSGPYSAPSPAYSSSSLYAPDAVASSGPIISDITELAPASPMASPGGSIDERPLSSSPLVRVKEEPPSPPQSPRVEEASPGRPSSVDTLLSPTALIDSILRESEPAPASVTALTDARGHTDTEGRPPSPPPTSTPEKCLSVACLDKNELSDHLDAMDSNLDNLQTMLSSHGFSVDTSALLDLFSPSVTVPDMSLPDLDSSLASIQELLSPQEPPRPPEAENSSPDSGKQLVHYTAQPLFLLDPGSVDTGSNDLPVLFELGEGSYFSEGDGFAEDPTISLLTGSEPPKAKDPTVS

As for ATTTGC, the binding signal in assay [1] was 1.29 fold enrichment (6-mer frequency, TF over GST control); in assay [2], 1.4 fold enrichment (6-mer frequency, TF over GST control); in assay [3], 1.47 fold enrichment (6-mer frequency, TF over GST control); in assay [4], 1.29 fold enrichment (6-mer frequency, TF over GST control); in assay [5], 1.23 fold enrichment (6-mer frequency, TF over GST control); in [6], 1.3 fold enrichment (6-mer frequency, TF over GST control). The binding signal was 1.23 fold enrichment (6-mer frequency, TF over GST control) in [7]; 1.33 fold enrichment (6-mer frequency, TF over GST control) in assay [8]; 1.5 fold enrichment (6-mer frequency, TF over GST control) in assay [9]; 1.38 fold enrichment (6-mer frequency, TF over GST control) in assay [10]; 1.32 fold enrichment (6-mer frequency, TF over GST control) in [11]; 1.26 fold enrichment (6-mer frequency, TF over GST control) in assay [12]. Further, the binding signal in assay [13] is 1.28 fold enrichment (6-mer frequency, TF over GST control); in [14] it was 1.27 fold enrichment (6-mer frequency, TF over GST control); in [15], 1.43 fold enrichment (6-mer frequency, TF over GST control); in [16] it was 1.25 fold enrichment (6-mer frequency, TF over GST control); in assay [17], 1.37 fold enrichment (6-mer frequency, TF over GST control); in assay [18], 1.27 fold enrichment (6-mer frequency, TF over GST control).
